Screens as filed in PubChem BioAssay.
The sample as a whole holds a higher share of hits than the screen did.
TbREL1 primary: TbREL1 inhibition, primary screen. inhibition, % at 9.66 µM. TbREL1 RNA ligation, FRET fluorescence. P86926. AID 1117264. 0.49% of 89,000 active;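 active means inhibition above the mean inhibition across all screened compounds plus 3 SD, cut at about 11% in these data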;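 further: 0% = plate median of test wells and 100% = NSC42067 control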
Target sequence (P86926 whole entry, looked up): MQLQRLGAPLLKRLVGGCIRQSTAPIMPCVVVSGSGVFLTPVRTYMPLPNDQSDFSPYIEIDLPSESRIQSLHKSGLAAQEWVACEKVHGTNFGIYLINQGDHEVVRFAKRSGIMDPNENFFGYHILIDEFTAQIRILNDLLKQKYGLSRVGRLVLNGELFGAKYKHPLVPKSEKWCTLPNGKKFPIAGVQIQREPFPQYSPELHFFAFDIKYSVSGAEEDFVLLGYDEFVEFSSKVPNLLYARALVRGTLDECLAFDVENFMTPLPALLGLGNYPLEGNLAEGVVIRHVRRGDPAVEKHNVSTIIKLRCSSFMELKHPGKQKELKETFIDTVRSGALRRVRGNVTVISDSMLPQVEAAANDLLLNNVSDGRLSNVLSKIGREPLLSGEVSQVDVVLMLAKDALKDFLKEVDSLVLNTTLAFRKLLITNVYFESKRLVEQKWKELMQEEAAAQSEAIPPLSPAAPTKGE
TbREL1 conf: TbREL1 inhibition, confirmation. shares compounds with TbREL1 primary. TbREL1 RNA ligation, FRET fluorescence. inhibition, % at 9.66 µM. 37% of 390 active;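 active means mean inhibition across replicates above a set limit taken from the earlier primary screen, cut at about 11% in these data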;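 further: 0% = REL1 with substrate and DMSO and 100% = REL1 plus control inhibitor NSC42067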
* = called active by the depositor.

SMILES	TbREL1 primary	others
Cc1cc(C)cc(N(CC(=O)NC2CCC(C)CC2)S(=O)(=O)c2cccs2)c1 (stereo not drawn)	-1.2
CC(C)C[C@H](NC(=O)c1[nH]cnc1C(=O)N[C@@H](Cc1ccccc1)C(=O)OCc1ccccc1)C(=O)OCc1ccccc1	-0.5
O=C(CNS(=O)(=O)c1ccccc1)N1CCN(c2ccccn2)CC1	5.9
O=C(CN(Cc1ccc(F)cc1)C(=O)CNS(=O)(=O)c1ccc(F)cc1)NCc1ccco1	-3.8
O=S(=O)(c1ccccc1F)n1c(CN2CCOCC2)nc2ccccc21	-2.1
Cc1ccccc1OCC(O)CNC1CCC(NCC(O)COc2ccccc2C)CC1 (stereo not drawn)	17.0*
CCCC[C@H]1C2CC(OC(=O)Nc3ccc(C#N)cc3)C(C2)[C@H]2CCCCN21 (stereo partly drawn)	11.3*	TbREL1 conf=4.3
CCOc1ccc(-n2c(SCC(=O)Nc3ccc4cn[nH]c4c3)nnc2-c2ccc(C(C)(C)C)cc2)cc1	-2.1
COc1ccc(N2CCN(CCCNC(=O)CCc3ccc(F)cc3)CC2)cc1	-8.5
CCOc1ccc(NC(=O)CN2CCCN(c3ccc(OC)cc3)CC2)cc1	-5.9
COc1cccc(/C=N/NC(=O)CNC(=O)CCc2ccccc2)c1O	1.1
COc1cccc(OC)c1OCCCSc1nc(C)cc(=O)[nH]1	4.5
O=C1NC(c2ccc3c(c2)OCO3)c2c(-c3ccccc3)n[nH]c21 (stereo not drawn)	5.8
COC(=O)[C@]12C[C@H](CC(=O)NCCC(C)C)C(=O)N(Cc3cccc4ccccc34)C1=C[C@H](C(C)(C)C)O[C@@H]2C	4.4
Cc1cccc(C)c1NC(=O)[C@H]1CC(=O)O[C@@H]1c1ccccc1	0.0
Cc1c(NC(=O)CN2CCN(c3ccccc3)CC2)c(=O)n(-c2ccccc2)n1C	3.2
O=[N+]([O-])c1ccc(CN2CCOCCOCCN(Cc3ccc([N+](=O)[O-])cc3Cl)CCOCC2)c(Cl)c1	-1.1
COC(=O)C1=C(C)N(Cc2ccc(C(F)(F)F)cc2)C(=NCc2ccc3c(c2)OCO3)NC1c1ccccc1C(F)(F)F (stereo not drawn)	17.4*	TbREL1 conf=22.3*
Cc1nn(-c2ccccc2)c2sc(C(=O)NCCc3ccccc3)cc12	0.4
CCSc1nnc(NC(=O)CSC2=NN3CCCC(=O)N=C3S2)s1	15.3*	TbREL1 conf=0.6
CCC[C@H]1[C@@H](OC(=O)NCc2ccc(Cl)c(Cl)c2)CC[C@@]23CCCN2C(=O)CCC[C@@H]13	13.1*	TbREL1 conf=-0.3
Cc1ccc(OCCOc2c(Cl)cc(Cl)cc2Cl)c([N+](=O)[O-])n1	3.2
O=C(c1ccoc1)N1CCN(c2cc(-c3ccco3)nc3cc(-c4ccco4)nn23)CC1	6.2
Cc1ccc(OCc2nn3c(C4CCCCC4)nnc3s2)cc1	3.0
COC(=O)[C@]12C[C@H](CC(=O)N3CCCC3)C(=O)N(Cc3ccc(Cl)cc3Cl)C1=C[C@H](C(C)C)O[C@@H]2C1CC1	-3.6
SMILES	TbREL1 primary	others
COc1ccc(CNC(=O)CN(C)Cc2ccc(SC)cc2)cc1	-1.3
CC(C)c1cc(C(C)C)c(S(=O)(=O)N2CCCC(C(=O)NCc3cccs3)C2)c(C(C)C)c1 (stereo not drawn)	-2.0
Cc1ccc(Cn2cc(COC(=O)NCC(C)C)nn2)cc1	-1.7
Cc1cnc(C)c(Nc2nc(C(N)Cc3ccc(Cl)cc3)cs2)n1 (stereo not drawn)	11.3*	TbREL1 conf=10.2
COc1ccc(NC(=O)c2ccc(-c3ccc([N+](=O)[O-])cc3)o2)cc1	-1.3
CCC[C@H]1[C@@H](NCC2CCCCC2)CC[C@@]23CCCN2C(=O)CCC[C@@H]13	2.3
COc1cccc(C(=O)NCCS(=O)(=O)NCc2ccc(Cl)cc2)c1	-0.7
COc1ccc(OC)c(S(=O)(=O)N2CCCCC2C(=O)N2CCCN(C)CC2)c1 (stereo not drawn)	0.2
COc1ccc2c(c1)N[C@@](CCNC=O)(c1[nH]c3ccccc3c1CCNC=O)C2=O	4.7
Cc1nc(N/N=C/c2cccc(F)c2)cc(N2CCOCC2)n1	2.8
Cc1ccc(-n2c(SCC(=O)Nc3ccc(OCc4ccccc4)cc3)nnc2-c2ccccc2)cc1	-5.1
COC(=O)[C@H](CC1(c2cn(S(=O)(=O)CC[Si](C)(C)C)c3ccccc23)C(=O)Nc2ccccc21)NC(=O)OC(C)(C)C (stereo partly drawn)	6.3
COC(=O)[C@]12CCCCC=C1N(Cc1ccc(OC)cc1)C(=O)[C@@H]2CC(=O)NCc1ccc(OC)c(OC)c1	-8.8
COc1cccc(C(=O)Nc2ccc(F)c(F)c2F)c1	2.1
Fc1ccc(-c2n[nH]c(=S)n2N=Cc2ccc(OCc3ccccc3)cc2)cc1	-6.2
CCC[C@H]1[C@@H](OC(=O)NCc2ccc(Cl)cc2)CC[C@@]23CCCN2C(=O)CCC[C@@H]13	-3.3
CCC[C@H]1[C@@H](NC(=O)C2CCOC2)CC[C@@]23CCCN2C(=O)CCC[C@@H]13 (stereo partly drawn)	-2.9
O=C(Nc1ccc(Cl)cc1Cl)O[C@@H]1CC[C@@]23CCCN2C(=O)CCC[C@H]3C1	1.2
Cn1c(=O)c2[nH]c(SCC(=O)NCCc3cccc(F)c3)nc2n(C)c1=O	2.2
CCC(C(=O)NCc1ccco1)N(C(=O)CNS(=O)(=O)c1ccc(F)cc1)c1ccccc1F (stereo not drawn)	36.5*	TbREL1 conf=1.9
CC(O)CNc1ncnc2cc(-c3ccc(F)cc3)sc12 (stereo not drawn)	7.2
COC(=O)[C@@]12CCCCC3=C1N(CCC3)C(=O)[C@H]2CC(=O)NCC1CCCCC1	-3.0
O=C(c1cccnc1)N1CCN(C(=O)c2ccco2)CC1	1.6
C=C(C)CSc1nnc(-c2cc(-c3ccccc3)n[nH]2)n1N	2.2
COC(=O)C1=C(C)N(Cc2ccccc2C(F)(F)F)C(=NCc2ccc3c(c2)OCO3)NC1c1ccc(Cl)cc1 (stereo not drawn)	10.6
SMILES	TbREL1 primary	others
Cc1ccc(OCCOCCN2CCN(C)CC2)c(C(C)(C)C)c1	-1.1
COc1cccc(CNC(=O)Cn2c(-c3ccccc3)cc(C(C)=O)c2C)c1	1.4
COC(=O)C1=C(C)N(Cc2cccc(C(F)(F)F)c2)C(=NCc2ccc3c(c2)OCO3)NC1c1ccccc1C(F)(F)F (stereo not drawn)	12.8*	TbREL1 conf=20.2*
COc1cc2ccc(=O)oc2c(O[C@@H]2O[C@H](CO)[C@@H](O)[C@H](O)[C@H]2O)c1O	-5.4
Nc1nc(Nc2cccc(Cl)c2)nc(NCCO)c1[N+](=O)[O-]	5.5
O=C(CN1C(=O)c2ccc([N+](=O)[O-])cc2C1=O)NCc1ccco1	11.5*	TbREL1 conf=2.0
O=C(O)CN1C(=O)C2C3C=CC(C2C1=O)C1C(=O)N(CC(=O)O)C(=O)C31 (stereo not drawn)	4.2
C[C@H]1[C@@H](OC(=O)N2CCOCC2)CC[C@@]23CCCN2C(=O)CCC[C@@H]13	-1.6
Cc1c(NC(=O)CN2CC(C)OC(C)C2)c(=O)n(-c2ccccc2)n1C (stereo not drawn)	12.6*
CC1(C)CC(NC(=O)Nc2ccc([N+](=O)[O-])cc2)CC(C)(C)N1	0.3
C=CCN1C(=O)[C@@H](CC(=O)N2CCN(C(=O)C3CC3)CC2)[C@]2(C(=O)OC)CCCCC=C12	-0.6
O=c1cc(-c2ccc(O)c(O)c2)oc2cc(O)c([C@@H]3O[C@H](CO)[C@@H](O)[C@H](O)[C@H]3O)c(O)c12	47.6*
Oc1ccc(CNc2ccccc2F)c2cccnc12	1.2
C#CCOCCOCCOCCNc1nc(N2CCOCC2)nc(N2CCN(C(=O)[C@H](CCCCN)n3cc(CCC(=O)O)nn3)CC2)n1	0.9
O=S1(=O)c2c(cccc2N2CC[C@@H](O)C2)O[C@H]2CCN1C2	-0.8
COC(CNC(=O)[C@H](Cc1ccccc1)NC1(C(=O)NC2CCCCC2)CCCC1)OC	-2.4
CN(C)CCCN(C(=O)c1ccc(C(=O)c2ccccc2)cc1)c1nc2ccc(F)cc2s1	13.8*	TbREL1 conf=10.0
